{"source": "paper PMC7862700", "about": "“An all-to-all approach to the identification of sequence-specific readers for epigenetic DNA modifications on cytosine”", "assay_in_all_cases": "DAPPL (digital affinity profiling via proximity ligation, sequencing); 10 mM Tris-HCl pH 7.5, 50 mM NaCl, 1 mM DTT, 4% glycerol, room temperature, 30 min; GST-TFs on glutathione beads, 16-mer random dsDNA library, 0.1% formaldehyde crosslink after washing; high values mean tight binding", "details_in_all_cases": "protein: recombinant; tags: N-terminal GST; dsDNA, one strand shown", "key": {"ELF4": {"target": "ELF4 (Homo sapiens, UniProt Q99607 1-663)", "sequence (Q99607 whole entry, the tested form may be a part)": "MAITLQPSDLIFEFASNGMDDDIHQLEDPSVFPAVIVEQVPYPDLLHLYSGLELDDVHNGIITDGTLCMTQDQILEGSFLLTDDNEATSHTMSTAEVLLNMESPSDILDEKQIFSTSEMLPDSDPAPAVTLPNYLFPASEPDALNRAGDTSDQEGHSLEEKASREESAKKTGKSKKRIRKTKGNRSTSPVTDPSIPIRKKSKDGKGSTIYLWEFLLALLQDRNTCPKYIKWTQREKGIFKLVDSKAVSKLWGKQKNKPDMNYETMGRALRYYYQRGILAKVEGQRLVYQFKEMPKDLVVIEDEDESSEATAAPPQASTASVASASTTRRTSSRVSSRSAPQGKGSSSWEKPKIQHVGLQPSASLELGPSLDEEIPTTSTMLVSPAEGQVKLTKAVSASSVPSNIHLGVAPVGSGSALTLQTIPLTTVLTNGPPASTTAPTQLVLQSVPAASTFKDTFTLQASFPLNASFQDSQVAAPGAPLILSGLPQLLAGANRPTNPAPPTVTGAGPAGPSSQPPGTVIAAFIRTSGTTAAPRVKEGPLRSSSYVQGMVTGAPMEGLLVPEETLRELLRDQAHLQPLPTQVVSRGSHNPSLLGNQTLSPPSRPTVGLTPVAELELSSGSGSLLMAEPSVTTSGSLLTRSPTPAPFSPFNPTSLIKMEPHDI", "how_it_was_run": "(§1)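 Binding signal is defined as a hexamer's read frequency for one factor over its frequency for the tag-only sample. To obtain reads, GST-fused human transcription factors were expressed in yeast, captured on glutathione beads, barcoded with DNA and pooled with that sample. Pools met 200 nmole of a 16-mer random double-stranded DNA library in Tris/NaCl/DTT/glycerol buffer for 30 min at room temperature before washing, 0.1% formaldehyde crosslinking, proximity ligation (BsaI/T4 ligase, 1 h, 37 °C), PCR and Illumina NextSeq500 sequencing.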"}, "ETV2": {"target": "T1, ETV2 (Homo sapiens, UniProt O00321 1-342)", "T1 sequence": "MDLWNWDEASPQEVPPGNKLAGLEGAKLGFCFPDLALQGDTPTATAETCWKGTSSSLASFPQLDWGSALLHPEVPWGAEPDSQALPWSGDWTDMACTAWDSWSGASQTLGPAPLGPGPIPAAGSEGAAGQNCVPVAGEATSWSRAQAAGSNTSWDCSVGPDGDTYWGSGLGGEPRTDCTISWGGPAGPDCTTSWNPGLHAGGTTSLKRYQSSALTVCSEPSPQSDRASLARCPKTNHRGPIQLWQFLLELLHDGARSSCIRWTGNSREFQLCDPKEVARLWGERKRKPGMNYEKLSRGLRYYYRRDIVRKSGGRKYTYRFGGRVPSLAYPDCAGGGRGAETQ", "how_it_was_run": "as §1"}, "ELF3": {"target": "T2, ELF3 (Homo sapiens, UniProt P78545 1-371)", "T2 sequence": "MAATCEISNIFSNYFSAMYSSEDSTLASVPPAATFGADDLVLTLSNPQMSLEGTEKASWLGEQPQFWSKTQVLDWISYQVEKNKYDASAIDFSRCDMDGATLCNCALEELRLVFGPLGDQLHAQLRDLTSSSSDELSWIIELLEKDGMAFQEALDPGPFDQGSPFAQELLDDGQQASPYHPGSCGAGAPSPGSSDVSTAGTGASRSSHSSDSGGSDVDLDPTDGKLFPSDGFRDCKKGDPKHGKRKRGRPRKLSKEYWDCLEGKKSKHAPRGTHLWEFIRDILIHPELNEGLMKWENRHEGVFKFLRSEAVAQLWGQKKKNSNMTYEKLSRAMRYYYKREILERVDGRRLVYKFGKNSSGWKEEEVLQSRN", "how_it_was_run": "as §1"}, "ETV1": {"target": "ETV1 (Homo sapiens, UniProt P50549 1-477)", "sequence (P50549 whole entry)": "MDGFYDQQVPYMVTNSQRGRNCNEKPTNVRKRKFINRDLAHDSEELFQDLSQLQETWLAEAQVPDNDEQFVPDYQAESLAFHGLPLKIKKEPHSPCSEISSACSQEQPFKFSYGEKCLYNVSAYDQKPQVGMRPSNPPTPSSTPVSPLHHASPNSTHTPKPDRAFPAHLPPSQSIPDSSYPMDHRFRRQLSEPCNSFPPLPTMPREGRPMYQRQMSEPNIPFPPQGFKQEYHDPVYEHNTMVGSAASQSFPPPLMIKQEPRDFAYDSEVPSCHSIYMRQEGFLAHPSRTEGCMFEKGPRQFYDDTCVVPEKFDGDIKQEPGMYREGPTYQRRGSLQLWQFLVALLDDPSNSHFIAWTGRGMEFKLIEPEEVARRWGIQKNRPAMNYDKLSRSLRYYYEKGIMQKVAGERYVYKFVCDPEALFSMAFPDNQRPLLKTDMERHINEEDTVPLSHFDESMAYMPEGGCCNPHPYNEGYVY", "how_it_was_run": "as §1"}, "ERF": {"target": "T3, ERF (Homo sapiens, UniProt P50548 1-548)", "T3 sequence": "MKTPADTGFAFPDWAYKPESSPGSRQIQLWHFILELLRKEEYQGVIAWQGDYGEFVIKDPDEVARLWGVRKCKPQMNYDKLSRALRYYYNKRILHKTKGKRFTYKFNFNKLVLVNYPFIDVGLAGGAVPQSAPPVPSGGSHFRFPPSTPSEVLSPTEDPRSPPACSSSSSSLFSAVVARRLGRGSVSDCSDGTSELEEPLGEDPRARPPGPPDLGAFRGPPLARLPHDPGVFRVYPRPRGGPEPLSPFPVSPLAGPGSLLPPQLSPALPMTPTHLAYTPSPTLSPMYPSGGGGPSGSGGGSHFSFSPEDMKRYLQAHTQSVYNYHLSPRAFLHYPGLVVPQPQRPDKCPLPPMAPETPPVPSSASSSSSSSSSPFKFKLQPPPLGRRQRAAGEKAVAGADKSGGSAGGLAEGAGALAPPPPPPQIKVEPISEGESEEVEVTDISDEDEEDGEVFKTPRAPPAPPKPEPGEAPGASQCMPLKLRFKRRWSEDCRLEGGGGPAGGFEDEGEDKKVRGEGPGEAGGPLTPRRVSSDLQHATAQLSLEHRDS", "how_it_was_run": "as §1"}, "ETV3L": {"target": "T4, ETV3L (Homo sapiens, UniProt Q6ZN32 1-361)", "T4 sequence": "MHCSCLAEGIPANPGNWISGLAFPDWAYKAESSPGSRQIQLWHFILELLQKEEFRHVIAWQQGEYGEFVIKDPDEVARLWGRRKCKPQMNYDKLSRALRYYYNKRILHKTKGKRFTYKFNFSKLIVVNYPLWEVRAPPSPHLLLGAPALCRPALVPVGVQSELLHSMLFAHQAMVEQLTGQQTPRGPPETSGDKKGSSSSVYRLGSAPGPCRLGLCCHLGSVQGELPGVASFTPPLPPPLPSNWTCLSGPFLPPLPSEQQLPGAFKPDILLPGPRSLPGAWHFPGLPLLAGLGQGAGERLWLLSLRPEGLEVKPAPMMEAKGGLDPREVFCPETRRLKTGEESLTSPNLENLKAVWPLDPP", "how_it_was_run": "as §1"}, "ETS2": {"target": "T5, ETS2 (Homo sapiens, UniProt P15036 1-469)", "T5 sequence": "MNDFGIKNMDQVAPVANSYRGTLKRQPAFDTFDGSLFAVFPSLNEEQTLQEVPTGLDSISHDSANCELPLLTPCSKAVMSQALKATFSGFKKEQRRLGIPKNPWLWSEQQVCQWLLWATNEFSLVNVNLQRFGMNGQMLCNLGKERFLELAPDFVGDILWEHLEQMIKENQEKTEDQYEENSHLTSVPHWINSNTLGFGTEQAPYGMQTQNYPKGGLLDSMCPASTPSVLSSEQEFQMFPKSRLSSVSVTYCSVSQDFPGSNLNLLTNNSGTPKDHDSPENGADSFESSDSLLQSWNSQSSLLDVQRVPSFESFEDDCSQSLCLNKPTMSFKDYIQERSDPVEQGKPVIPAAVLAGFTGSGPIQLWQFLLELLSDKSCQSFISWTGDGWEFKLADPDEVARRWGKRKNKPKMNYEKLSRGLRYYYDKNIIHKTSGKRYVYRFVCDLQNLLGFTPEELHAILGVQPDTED", "how_it_was_run": "as §1"}, "ETV7": {"target": "T6, ETV7 (Homo sapiens, UniProt Q9Y603 1-341)", "T6 sequence": "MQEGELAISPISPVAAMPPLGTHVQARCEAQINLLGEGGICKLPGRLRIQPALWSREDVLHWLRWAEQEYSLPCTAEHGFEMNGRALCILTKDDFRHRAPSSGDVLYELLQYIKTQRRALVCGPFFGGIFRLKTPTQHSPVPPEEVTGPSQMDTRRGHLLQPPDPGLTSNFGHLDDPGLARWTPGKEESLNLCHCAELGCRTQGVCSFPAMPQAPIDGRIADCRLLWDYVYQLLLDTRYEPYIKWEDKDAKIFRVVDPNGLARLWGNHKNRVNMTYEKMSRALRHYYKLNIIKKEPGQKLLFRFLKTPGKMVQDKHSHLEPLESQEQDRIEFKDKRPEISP", "how_it_was_run": "as §1"}, "ETV3": {"target": "T7, ETV3 (Homo sapiens, UniProt P41162-2 1-143)", "T7 sequence": "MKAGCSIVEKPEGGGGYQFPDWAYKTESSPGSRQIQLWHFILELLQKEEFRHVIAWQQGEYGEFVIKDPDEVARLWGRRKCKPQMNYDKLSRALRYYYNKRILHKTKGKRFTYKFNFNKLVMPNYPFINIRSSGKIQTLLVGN", "how_it_was_run": "as §1"}, "ETV6": {"target": "ETV6 (Homo sapiens, UniProt P41212 1-452)", "sequence (P41212 whole entry)": "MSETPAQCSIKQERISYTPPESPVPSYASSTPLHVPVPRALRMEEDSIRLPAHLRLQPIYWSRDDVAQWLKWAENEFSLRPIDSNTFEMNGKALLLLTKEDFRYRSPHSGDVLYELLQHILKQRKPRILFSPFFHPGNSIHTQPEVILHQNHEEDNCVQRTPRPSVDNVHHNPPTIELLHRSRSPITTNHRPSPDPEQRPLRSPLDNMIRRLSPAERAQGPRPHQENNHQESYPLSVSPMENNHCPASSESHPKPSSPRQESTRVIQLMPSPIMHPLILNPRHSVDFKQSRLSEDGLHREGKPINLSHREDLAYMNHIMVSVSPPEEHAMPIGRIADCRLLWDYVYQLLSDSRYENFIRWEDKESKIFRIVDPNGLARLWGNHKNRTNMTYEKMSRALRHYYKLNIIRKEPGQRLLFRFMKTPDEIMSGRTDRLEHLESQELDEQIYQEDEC", "how_it_was_run": "as §1"}}}
{"sequence": "ACCATT", "values": [{"measurement": "binding signal", "setting": "ELF4", "value": "1.19 fold enrichment (6-mer frequency, TF over GST control)"}, {"measurement": "binding signal", "setting": "ETV2", "value": "1.26 fold enrichment (6-mer frequency, TF over GST control)"}, {"measurement": "binding signal", "setting": "ELF3", "value": "1.17 fold enrichment (6-mer frequency, TF over GST control)"}, {"measurement": "binding signal", "setting": "ETV1", "value": "1.14 fold enrichment (6-mer frequency, TF over GST control)"}, {"measurement": "binding signal", "setting": "ERF", "value": "1.03 fold enrichment (6-mer frequency, TF over GST control)"}, {"measurement": "binding signal", "setting": "ETV3L", "value": "1.16 fold enrichment (6-mer frequency, TF over GST control)"}, {"measurement": "binding signal", "setting": "ETS2", "value": "1.15 fold enrichment (6-mer frequency, TF over GST control)"}, {"measurement": "binding signal", "setting": "ETV7", "value": "1.11 fold enrichment (6-mer frequency, TF over GST control)"}, {"measurement": "binding signal", "setting": "ETV3", "value": "1.1 fold enrichment (6-mer frequency, TF over GST control)"}, {"measurement": "binding signal", "setting": "ETV6", "value": "1.14 fold enrichment (6-mer frequency, TF over GST control)"}]}
